# According to PubChem BioAssay (NCATS):
# Unmarked numbers belong to inactive results. Results filed as inconclusive are left out. Entries that show only a call come without a potency. Activity calls are given as the source filed them. Unless noted, the call rests on the fitted dose curve; in most records, active means well fitted curve in the direction sought with a large enough effect; inconclusive means small, poorly fitted or top-dose-only effect, or another doubt; inactive means no such curve, though single readings can be large; an effect the other way counts as inactive or inconclusive.
# Experiments:
# [1] = biological target: Rap guanine nucleotide exchange factor 3 (Homo sapiens) (UniProt O95398); assay: Confirmatory qHTS for antagonist of cAMP-regulated guanine nucleotide exchange factor 3 (EPAC1) (AID 1645880); details: EPAC1 Rap1B-BODIPY-GDP exchange, fluorescence; activity, negative = inhibition: at 115 µM (top of the series); further: nearly all actives have a fitted effect of over 55% in size; further: potency means the concentration at half of the fitted maximal effect
# Procedure, shortened: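 Nucleotide exchange uses 100 nM EPAC1, 250 nM RAP1B-BODIPY-GDP and 50 uM GDP, with compounds in a concentration-titration series. After 5 min at room temperature, fluorescence (480 nm ex/540 nm em) is read every 5 min for 30 min. Data are normalized to control ATA and DMSO.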
# [2] = biological target: Rap guanine nucleotide exchange factor 3 (Homo sapiens) (UniProt O95398); assay: Counterscreen qHTS for antagonist of cAMP-regulated guanine nucleotide exchange factor 3 (EPAC1) (AID 1645888);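 further: fluorescence loss as bound BODIPY-GDP is released from Rap1B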
# Procedure, shortened: (§1)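 Rap1B-BODIPY-GDP 250 nM + GDP 50 uM; cpds 7-pt, final 9.74 nM–152 uM (activator mode) or from 7.32 nM upwards (inhibitor mode); RT; FI 480/540 nm at 5 and 30 min, then ± cAMP, reread.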
# [3] = biological target: Tumor susceptibility gene 101 protein (Homo sapiens) (UniProt Q99816); assay: qHTS Assay for Iinhibitors of HIV-1 Budding by Blocking the Interaction of PTAP/TSG101: Hit Validation (AID 651600); further: potency means the concentration at half of the fitted maximal effect; nearly all actives have a fitted effect of over 70% in size
# Procedure, shortened: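 FITC-PTAP peptide (50 nM final) binding to Tsg101 binding domain (10 uM final) was measured by polarization after 20 min at r.t. with compounds, in 10 mM HEPES pH 7.5 buffer with 0.15 M NaCl and 0.01% Tween 20.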
# [4] = biological target: Rap guanine nucleotide exchange factor 4 (Homo sapiens) (UniProt Q8WZA2); assay: Confirmatory qHTS for antagonist of cAMP-regulated guanine nucleotide exchange factor 4 (EPAC2) (AID 1645885); further: nearly all actives have a fitted effect of over 25% in size; further: potency means the concentration at half of the fitted maximal effect
# [5] = biological target: Lysosomal acid glucosylceramidase (Homo sapiens) (UniProt P04062); assay: Glucocerebrosidase-p2 (AID 348; in the data active means potency below about 10 µM; further: potency means the concentration at half of the fitted maximal effect); details: purified GBA, blue fluorogenic substrate, 40 min
# Procedure, shortened: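 Compounds titrated from 0.6 nM upwards against 0.2 nM enzyme in pH 5.9 citric acid/KH2PO4, taurocholate, tween-20; blue fluorogenic substrate 80 uM, 40 min room temperature, stopped and read Ex 365/Em 440 for AC50.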
# [6] = AP1 Signaling Pathway (AID 357; active means well fitted curve in either direction with a large enough effect, not every such curve was filed as active;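 further: ME-180 reporter cells stimulated with EGF at its EC50 level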); details: ME-180 AP-1-bla reporter, EGF-induced, beta-lactamase ratio, 5 h; at 7.69 µM (top of the series) unless noted
# Procedure, shortened: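 A ratiometric CCF4 readout (405 nm excitation; 460 and 530 nm emission) quantified AP-1-driven beta-lactamase in ME-180 cells after 5 h with compound and EC50 EGF; AC50 values were derived for activators and inhibitors.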
# [7] = biological target: Cytochrome P450 1A2 (Homo sapiens) (UniProt P05177); assay: p450-cyp1a2 (AID 410; calls by dose curve; further: potency means the concentration at half of the fitted maximal effect)
# Procedure, shortened: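 Luminescent readout of luciferin formed from Luciferin-ME by human CYP1A2; data normalized against complete inhibition by 57 uM furafylline. Enzyme 20nM, substrate 100uM at Km, 100mM KPO4 buffer, 60 min reaction at room temperature.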
# [8] = NFAT Signaling Pathway (AID 444; active means well fitted curve in either direction with a large enough effect, not every such curve was filed as active;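 further: carbachol stimulus at about its EC50 of 1 µM final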); details: Jurkat NFAT-bla M1, carbachol, beta-lactamase ratio, 5 h; at 7.69 µM (top of the series) unless noted
# Procedure, shortened: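 Read-out: CCF4 FRET ratio (460 nm/530 nm) after 1 h RT dye loading, used for %activity and AC50 from titration series. Cells: Jurkat NFAT-β-lactamase/M1 line, treated with compound plus 1 uM carbachol for 5 h, 37 °C.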
# [9] = Stat Signaling Pathway (AID 446; active means well fitted curve in either direction with a large enough effect, not every such curve was filed as active;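 further: ME-180 cervical cancer cells given 40 pM IL-6 alongside compound; SIE-controlled beta-lactamase reporter measured as 460/530 nm FRET emission ratio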)
# Procedure, shortened: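 Screening format detects activators and inhibitors alike: ME-180 SIE-bla cells stimulated at 40 pM IL-6 for 5 hrs with compound, then dual-emission beta-lactamase read at 405 nm excitation.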
# [10] = biological target: Glucocorticoid receptor (Homo sapiens) (UniProt P04150); assay: GR-GFP Redistribution (AID 450;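 active means compounds whose dose series gives a full or clear partial fitted curve of increased nuclear translocation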; further: potency means the concentration at half of the fitted maximal effect); details: U2OS GR-GFP nuclear translocation, laser cytometry, 2 h
# [11] = biological target: Glucocorticoid receptor (Homo sapiens) (UniProt P04150); assay: GR-EFC Redistribution (AID 451; calls by dose curve; further: potency means the concentration at half of the fitted maximal effect); details: CHO-K1 GR-EFC translocation, beta-gal luminescence, 2 h
# Procedure, shortened: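 Translocation of GR-ED fusion to nuclear EA restores b-gal, read by luminescence after 1 h room-temperature detection. Engineered CHO-K1 biosensor cells, 1,000/well, exposed 2 h at 37 C to titrations up to 46 uM final.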
# [12] = biological target: Mitogen-activated protein kinase 10 (Mus musculus) (UniProt Q61831); assay: JNK3 AlphaScreen Assay (AID 530; active means well fitted curve in either direction with a large enough effect, not every such curve was filed as active;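 further: kinase came from lysate of stimulated human HepG2 cells; signal reports phosphorylation of biotinylated GST-cJun 1-79 at Ser73 with 10 µM ATP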)
# Procedure, shortened: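 Compound titrations were preincubated 15 minutes at room temperature with substrate, antibody and pre-activated JNK3-containing HepG2 lysate. Reactions were started with 10 uM ATP and stopped with EDTA-containing bead buffer for AlphaScreen detection.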
# [13] = biological target: Cytochrome P450 3A4 (Homo sapiens) (UniProt P08684); assay: qHTS Assay for Inhibitors and Substrates of Cytochrome P450 3A4 (AID 884); further: potency means the concentration at half of the fitted maximal effect; nearly all actives have a fitted effect of over 50% in size
# Procedure, shortened: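 20 nM human CYP3A4 with 25 uM Luciferin-PPXE (at KM) in 200 mM KPO4, preincubated 10 min with compound; NADPH regeneration started a 60 min RT reaction. Luciferin detected by luminescence, normalized to 57 uM ketoconazole as full inhibition.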
# [14] = biological target: Cytochrome P450 3A4 (Homo sapiens) (UniProt P08684); assay: qHTS Assay for Activators of Cytochrome P450 3A4 (AID 885); further: nearly all actives have a fitted effect of over 65% in size
# Procedure, shortened: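 Steps: enzyme/substrate mix dispensed; compound added, 10 min RT; NADPH regeneration solution added, 60 min RT; luciferin detection buffer stops reaction; 20 min later luminescence measured.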
# [15] = biological target: Cytochrome P450 2D6 (Homo sapiens) (UniProt P10635); assay: qHTS Assay for Inhibitors and Substrates of Cytochrome P450 2D6 (AID 891); further: potency means the concentration at half of the fitted maximal effect; nearly all actives have a fitted effect of over 60% in size
# Procedure, shortened: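 Human CYP2D6 (5 nM) with 30 uM Luciferin-ME EGE (at Km) in 100 mM KPO4, compound preincubated 10 min, then NADPH regeneration system for 60 min at room temperature. Luciferin read by luminescence; normalized to 1.43 uM quinidine.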
# [16] = biological target: Dual specificity protein kinase CLK4 (Homo sapiens) (UniProt Q9HAZ1); assay: qHTS Assay for Inhibitors of CDC-like Kinase 4 (ADP-FP Assay) (AID 1795);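 further: recombinant human CLK4 phosphorylating RS repeat peptide at 1 µM ATP; nearly all actives have a fitted effect of over 60% in size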
# Procedure, shortened: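 Kinase activity was measured as ADP production using Transcreener orange tracer (4 nM) and ADP antibody (1 ug/mL) fluorescence polarization, with ADP calculated from a calibration curve. The 1 h reaction contained 6.25 nM Clk4, 1 uM ATP and 100 uM RS peptide at pH 7.5 with Mg2+.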
# [17] = biological target: Rap guanine nucleotide exchange factor 3 (Homo sapiens) (UniProt O95398); assay: Counterscreen qHTS for agonist of cAMP-regulated guanine nucleotide exchange factor 3 (EPAC1) (AID 1645889); further: nearly all actives have a fitted effect of over 40% in size; further: potency means the concentration at half of the fitted maximal effect
# Procedure, shortened: as §1
# Sequence of Rap guanine nucleotide exchange factor 4 (Homo sapiens) (Q8WZA2 whole entry, looked up): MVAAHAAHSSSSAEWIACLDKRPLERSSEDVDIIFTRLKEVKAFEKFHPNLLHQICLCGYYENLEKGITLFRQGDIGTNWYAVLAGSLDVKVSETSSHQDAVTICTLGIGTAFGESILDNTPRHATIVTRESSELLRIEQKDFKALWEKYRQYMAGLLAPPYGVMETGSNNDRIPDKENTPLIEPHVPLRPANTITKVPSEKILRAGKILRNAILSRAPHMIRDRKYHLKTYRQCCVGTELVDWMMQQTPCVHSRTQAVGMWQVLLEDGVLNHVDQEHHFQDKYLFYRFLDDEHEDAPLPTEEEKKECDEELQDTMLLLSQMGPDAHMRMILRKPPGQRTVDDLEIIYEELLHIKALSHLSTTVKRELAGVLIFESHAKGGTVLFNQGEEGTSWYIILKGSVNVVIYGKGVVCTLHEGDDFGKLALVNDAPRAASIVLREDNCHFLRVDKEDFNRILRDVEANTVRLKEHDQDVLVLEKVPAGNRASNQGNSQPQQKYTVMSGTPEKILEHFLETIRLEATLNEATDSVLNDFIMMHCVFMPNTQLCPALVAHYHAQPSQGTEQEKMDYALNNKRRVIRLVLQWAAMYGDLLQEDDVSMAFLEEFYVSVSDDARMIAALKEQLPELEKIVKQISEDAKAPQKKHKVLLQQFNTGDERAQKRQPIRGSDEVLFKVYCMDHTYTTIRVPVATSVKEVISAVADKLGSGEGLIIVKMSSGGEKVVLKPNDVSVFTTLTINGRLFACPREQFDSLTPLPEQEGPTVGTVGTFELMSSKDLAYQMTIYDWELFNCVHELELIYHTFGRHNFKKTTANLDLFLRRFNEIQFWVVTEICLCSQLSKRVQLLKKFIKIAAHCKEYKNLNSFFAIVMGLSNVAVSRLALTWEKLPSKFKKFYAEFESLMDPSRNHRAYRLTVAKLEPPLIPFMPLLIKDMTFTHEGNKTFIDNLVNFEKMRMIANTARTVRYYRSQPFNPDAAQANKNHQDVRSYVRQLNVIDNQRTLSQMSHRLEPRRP
# Sequence of Rap guanine nucleotide exchange factor 3 (Homo sapiens) (O95398 whole entry, looked up): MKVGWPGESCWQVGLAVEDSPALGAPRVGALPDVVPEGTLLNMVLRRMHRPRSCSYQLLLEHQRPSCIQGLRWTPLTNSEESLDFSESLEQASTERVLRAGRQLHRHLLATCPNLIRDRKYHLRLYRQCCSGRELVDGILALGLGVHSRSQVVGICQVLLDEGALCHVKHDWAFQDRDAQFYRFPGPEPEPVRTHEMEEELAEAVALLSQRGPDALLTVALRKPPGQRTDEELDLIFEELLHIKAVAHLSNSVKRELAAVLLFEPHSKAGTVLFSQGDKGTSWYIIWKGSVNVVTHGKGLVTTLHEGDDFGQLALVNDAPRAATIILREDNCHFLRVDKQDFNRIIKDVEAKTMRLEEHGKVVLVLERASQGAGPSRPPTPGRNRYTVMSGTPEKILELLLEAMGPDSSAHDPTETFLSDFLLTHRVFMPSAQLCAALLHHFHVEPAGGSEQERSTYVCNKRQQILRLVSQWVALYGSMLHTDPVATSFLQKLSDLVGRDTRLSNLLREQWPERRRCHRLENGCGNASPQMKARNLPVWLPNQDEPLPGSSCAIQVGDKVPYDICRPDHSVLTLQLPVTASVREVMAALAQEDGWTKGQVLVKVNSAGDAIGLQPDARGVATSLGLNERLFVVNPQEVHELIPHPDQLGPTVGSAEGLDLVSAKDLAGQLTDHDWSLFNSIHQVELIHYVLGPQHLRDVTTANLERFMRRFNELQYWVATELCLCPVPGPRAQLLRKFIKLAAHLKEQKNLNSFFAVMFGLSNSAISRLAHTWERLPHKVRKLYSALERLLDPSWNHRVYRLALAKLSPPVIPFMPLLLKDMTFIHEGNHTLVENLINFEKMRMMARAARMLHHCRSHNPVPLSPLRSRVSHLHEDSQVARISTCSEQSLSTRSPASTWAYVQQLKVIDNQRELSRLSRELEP
# Sequence of Glucocorticoid receptor (Homo sapiens) (P04150 whole entry, looked up, the tested form may be a part): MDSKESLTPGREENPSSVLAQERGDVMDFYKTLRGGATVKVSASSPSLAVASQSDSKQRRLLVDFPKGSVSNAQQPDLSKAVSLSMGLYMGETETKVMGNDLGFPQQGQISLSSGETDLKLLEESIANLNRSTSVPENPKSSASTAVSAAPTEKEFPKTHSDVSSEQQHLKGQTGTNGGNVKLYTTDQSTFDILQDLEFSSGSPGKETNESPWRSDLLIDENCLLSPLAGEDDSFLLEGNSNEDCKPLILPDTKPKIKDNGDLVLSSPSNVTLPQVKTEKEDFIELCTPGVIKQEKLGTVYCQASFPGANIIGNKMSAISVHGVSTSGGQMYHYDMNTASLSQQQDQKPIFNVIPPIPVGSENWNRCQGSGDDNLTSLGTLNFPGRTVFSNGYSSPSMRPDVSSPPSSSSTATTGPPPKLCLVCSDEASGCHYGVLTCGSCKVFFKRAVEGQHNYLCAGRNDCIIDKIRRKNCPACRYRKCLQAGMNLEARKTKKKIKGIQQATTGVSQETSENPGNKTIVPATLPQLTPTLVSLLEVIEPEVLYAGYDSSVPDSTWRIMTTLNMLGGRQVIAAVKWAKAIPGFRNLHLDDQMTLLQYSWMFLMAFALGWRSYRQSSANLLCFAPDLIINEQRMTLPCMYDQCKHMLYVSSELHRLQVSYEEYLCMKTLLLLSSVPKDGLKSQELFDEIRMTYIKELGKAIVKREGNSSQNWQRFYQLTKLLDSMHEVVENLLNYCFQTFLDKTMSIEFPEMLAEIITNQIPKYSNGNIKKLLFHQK
# Sequence of Cytochrome P450 3A4 (Homo sapiens) (P08684 whole entry, looked up): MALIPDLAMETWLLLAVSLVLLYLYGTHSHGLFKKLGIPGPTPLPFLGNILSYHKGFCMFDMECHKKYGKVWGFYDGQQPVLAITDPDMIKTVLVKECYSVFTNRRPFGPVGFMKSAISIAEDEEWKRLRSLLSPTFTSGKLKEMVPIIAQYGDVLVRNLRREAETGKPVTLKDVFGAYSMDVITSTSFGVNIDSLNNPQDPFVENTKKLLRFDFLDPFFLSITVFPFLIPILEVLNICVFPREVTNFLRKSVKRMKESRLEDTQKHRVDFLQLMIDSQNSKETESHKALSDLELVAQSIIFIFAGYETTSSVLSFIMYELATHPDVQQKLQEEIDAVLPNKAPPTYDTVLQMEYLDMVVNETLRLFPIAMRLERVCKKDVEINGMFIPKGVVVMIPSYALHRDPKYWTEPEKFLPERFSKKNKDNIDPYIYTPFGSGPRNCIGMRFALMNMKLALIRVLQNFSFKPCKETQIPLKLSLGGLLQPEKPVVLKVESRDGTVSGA
# Sequence of Tumor susceptibility gene 101 protein (Homo sapiens) (Q99816 whole entry, looked up, the tested form may be a part): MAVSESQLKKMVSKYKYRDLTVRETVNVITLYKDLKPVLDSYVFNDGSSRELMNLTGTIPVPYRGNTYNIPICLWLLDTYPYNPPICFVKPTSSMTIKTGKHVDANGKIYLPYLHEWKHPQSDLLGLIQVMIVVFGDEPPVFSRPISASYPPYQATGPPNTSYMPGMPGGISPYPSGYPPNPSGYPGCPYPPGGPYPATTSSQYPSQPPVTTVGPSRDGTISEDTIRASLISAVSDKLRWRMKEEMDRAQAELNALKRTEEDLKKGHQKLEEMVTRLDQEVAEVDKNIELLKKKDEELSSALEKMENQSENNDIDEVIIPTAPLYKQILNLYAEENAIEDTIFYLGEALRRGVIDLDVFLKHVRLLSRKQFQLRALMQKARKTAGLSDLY
# Sequence of Cytochrome P450 1A2 (Homo sapiens) (P05177 whole entry, looked up): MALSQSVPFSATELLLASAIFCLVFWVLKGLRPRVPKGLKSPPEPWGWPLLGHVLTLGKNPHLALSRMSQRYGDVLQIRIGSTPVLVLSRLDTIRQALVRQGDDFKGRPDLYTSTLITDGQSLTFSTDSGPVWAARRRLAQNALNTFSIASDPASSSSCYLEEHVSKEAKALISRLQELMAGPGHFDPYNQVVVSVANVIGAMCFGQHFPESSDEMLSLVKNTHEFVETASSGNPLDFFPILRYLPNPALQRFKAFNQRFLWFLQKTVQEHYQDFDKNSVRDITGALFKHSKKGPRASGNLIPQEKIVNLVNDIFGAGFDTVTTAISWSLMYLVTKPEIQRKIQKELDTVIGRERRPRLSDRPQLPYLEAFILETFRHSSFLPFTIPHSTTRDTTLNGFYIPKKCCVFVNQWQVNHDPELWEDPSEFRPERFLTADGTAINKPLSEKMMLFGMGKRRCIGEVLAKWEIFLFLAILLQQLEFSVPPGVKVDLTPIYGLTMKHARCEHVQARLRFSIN
# Sequence of Cytochrome P450 2D6 (Homo sapiens) (P10635 whole entry, looked up): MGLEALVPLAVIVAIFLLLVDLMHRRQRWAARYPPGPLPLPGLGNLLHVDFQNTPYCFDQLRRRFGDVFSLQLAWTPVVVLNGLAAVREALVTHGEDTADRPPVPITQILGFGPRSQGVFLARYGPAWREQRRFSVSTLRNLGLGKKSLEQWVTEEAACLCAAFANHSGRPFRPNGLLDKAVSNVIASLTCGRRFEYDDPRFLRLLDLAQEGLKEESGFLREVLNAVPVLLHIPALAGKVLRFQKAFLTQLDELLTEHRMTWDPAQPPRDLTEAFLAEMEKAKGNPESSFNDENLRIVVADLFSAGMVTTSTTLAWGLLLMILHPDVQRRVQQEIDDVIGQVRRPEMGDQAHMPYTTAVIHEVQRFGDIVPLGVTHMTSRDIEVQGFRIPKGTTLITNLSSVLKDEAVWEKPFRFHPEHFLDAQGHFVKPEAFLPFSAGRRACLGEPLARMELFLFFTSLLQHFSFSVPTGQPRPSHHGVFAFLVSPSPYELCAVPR
structure (smiles),measurement,setting,value
CCCCN1C(=O)/C(=C/C=C2/CC(C)(C)CN2C)SC1=S,Potency,[1],inactive
same,Potency,[2],inactive
CCOc1ccc(C(=O)CCc2nc3ccccc3s2)cc1,Potency,[1],inactive
same,"activity change, negative = inhibition",[2],-7.41% [at 30.8 µM]
O=C(OCCN1C(=O)c2cccc3c(N4CCOCC4)ccc(c23)C1=O)c1ccc(Cl)cc1Cl,Potency,[3],4.61 µM (active)
same,Potency,[1],inactive
same,Potency,[4],inactive
same,"activity change, negative = inhibition",[2],68.2% [at 30.8 µM]
CCNc1ncc2nc(-c3cccs3)c(=O)n(CCC#N)c2n1,Potency,[5],> 11.4 µM
same,"activity change, negative = inhibition",[6],-3.58%
same,Potency,[7],3.16 µM (active)
same,"activity change, negative = inhibition",[8],-2.96%
same,outcome,[9],inactive
same,Potency,[10],> 9.22 µM
same,Potency,[11],> 46 µM
same,Potency,[12],inactive
same,Potency,[13],6.31 µM (active)
same,outcome,[14],inactive
same,Potency,[15],1.26 µM (active)
same,Potency,[16],inactive
same,Potency,[1],inactive
same,Potency,[4],inactive
CN(C)c1ncc2nc(CCc3ccccc3)c(=O)n(-c3ccccc3)c2n1,Potency,[7],0.794 µM (active)
same,"activity change, negative = inhibition",[8],12.7%
same,outcome,[9],inactive
same,Potency,[10],> 9.22 µM
same,Potency,[11],> 46 µM
same,Potency,[12],inactive
same,Potency,[13],6.31 µM (active)
same,outcome,[14],inactive
same,Potency,[1],inactive
same,Potency,[4],inactive
Cc1ccc2c(c1)N(Cc1cccc(F)c1)C(=O)C(C)O2 (stereo unspecified),Potency,[1],inactive
same,Potency,[2],inactive
COc1cc2c3nnc(-c4ccc(F)cc4)c-3cn(Cc3cccc(C)c3)c2cc1OC,Potency,[1],inactive
same,Potency,[2],inactive
same,Potency,[17],inactive
Cc1ccc2oc(=O)n(Cc3ccc(OC(C)C)cc3)c2c1,Potency,[1],inactive
same,Potency,[2],inactive
CC[n+]1c(/C=C/C=C/N(C(C)=O)c2ccccc2)sc2ccccc21,Potency,[1],84.9 µM (active)
same,Potency,[2],inactive
O=c1c(/C=C(\O)c2ccccc2)nc2ccccc2n1-c1ccccc1,Potency,[3],16.3 µM (active)
same,Potency,[1],inactive
same,Potency,[4],inactive
same,"activity change, negative = inhibition",[2],-1.75% [at 30.8 µM]
CCOc1ccc(-c2nn(-c3ccccc3)cc2/C=C2\SC(=S)N(C3CCS(=O)(=O)C3)C2=O)cc1 (stereo unspecified),Potency,[1],inactive
same,Potency,[2],inactive
C[n+]1ccc(/C=C/c2c[nH]c3ccccc23)cc1,Potency,[1],inactive
same,Potency,[2],inactive
same,Potency,[17],35.5 µM (active)
CN1CC=C2C(C#N)=C(N)C(C#N)(C#N)C(c3ccsc3)C2C1 (stereo unspecified),Potency,[1],inactive
same,Potency,[2],inactive
COC(=O)c1cc2ccccc2n1S(=O)(=O)c1ccccc1,Potency,[1],inactive
same,Potency,[2],inactive
CC(C)(C)C1COc2ccccc2N1C(=O)c1ccccc1Cl (stereo unspecified),Potency,[1],inactive
same,Potency,[4],30.1 µM (active)
same,Potency,[17],inactive
Fc1ccc(Nc2cncc(-c3ccsc3)c2)cc1Cl,Potency,[1],75.7 µM (active)
same,Potency,[2],inactive
CN1c2ccccc2C(C)(C)C12C=Nc1c(cc(N3CCOCC3)c3ccccc13)O2 (stereo unspecified),Potency,[1],inactive
same,Potency,[2],inactive
